Among all 300,000 compounds or so, about 37,000 (12%) were called active. Shown is part of a subset that was picked to be rich in actives. A number with no mark means an inactive call. Cut-off read from the data, not from the text of the source: active = max response mostly above about 13% (no sharp cut-off); inactive = mostly below about 14%.

This test in a line: Cycloheximide Counterscreen for Small Molecule Inhibitors of Shiga Toxin. Note: read at 38.3 µM for the half of the compounds with a filed dose; 0% is about no effect. As to conditions: cell reporter, cycloheximide protein synthesis inhibition counterscreen; stronger effect = higher value. On the technique in general: A counterscreen serves to expose hits that act by an unwanted route or on another target.
For `OC(c1nnc(-c2ccccc2)o1)c1cccs1` (stereo not given), the max response is 76.9% (active). In the case of `Cc1cccc(NC(=O)c2cccnc2Cl)n1`, the max response is 24.1% (active).

For the compound `O=S1(=O)N=C(N(CCO)/N=C/c2ccccc2F)c2ccccc21`, the max response was -7.2%. The value for `COC(=O)[C@@H]1CC[C@H](C)[C@@H](c2ccc(C)cc2)N1C(=O)c1ccc(/C=N/O[C@H](C)c2cn([C@@H]3COC[C@H]3O)nn2)cc1` was -2.13%; that for `COc1cc(/C=N/Nc2ccc(C)cc2)cc(Br)c1O` was 7.52%; that for `COc1cccc(/C=C/c2ccc3ccccc3n2)c1OC(C)=O` was 28.2% (active). Regarding `O=C(Cc1ccc(Br)cc1)NCCN1CCOCC1`, the max response is -13%.

Take `O=C(Nc1cccc(OC(=O)N2CCCCC2)c1)N1CCOCC1`: the max response is 5.17%.

Turning to `COc1cccc(NC(=S)NCc2ccco2)c1`, the max response was 18.2% (active). As to `CS(=O)(=O)c1ccc2nc(NC(=O)c3ccc(Cl)nc3)sc2c1`, the max response is 39.4% (active). For the compound `Cc1nnc(SCC(=O)N/N=C/c2cn(-c3ccccc3)nc2-c2ccc(F)cc2)n1-c1ccccc1`, the max response is 10.2%. Turning to `Cc1ccc(-c2nc3c(cnn3-c3ccccc3)c(=O)o2)cc1`, the max response is -3.4%. Turning to `CSc1ncccc1C(=O)OCc1ccc(Br)cc1`, the max response is 36.2% (active). To `COc1ccc2nc(SCC(=O)Nc3c(C)cc(C)cc3C)[nH]c2c1` belongs -5.11%. To `Fc1ccccc1OCCSc1nc2ccccc2o1` belongs 26.3% (active); to `COc1ccc(C(=O)C2CCCN(C(=O)c3cc(C)on3)C2)cc1F` (stereo not given), 1.02%.

On to `O=C(CN1CCCCCC1)Nc1c(Cl)cc(Cl)cc1Cl`, for which the max response was 21.3% (active). As for `Cc1cc(NC(=O)CN2CCCCC2C)nc2c1c(=O)oc1ccccc12` (stereo not given), the max response is 0.268%. For `NS(=O)(=O)c1ccc(NC(=O)COC(=O)c2ccco2)cc1`, the max response was -1.96%. In the case of `Cc1ccnc(N2CCCC(C(=O)NC3CC3)C2)n1` (stereo not given), the max response is -3.55%. On to `FC(F)(F)c1cc(-c2ccco2)nc(NCc2ccc(Cl)cc2)n1`, for which the max response was -4.49%.

Regarding `CN1CCN(CC(=O)Nc2cccc([N+](=O)[O-])c2)CC1`, the max response was 1.18%. Regarding `Cn1nnnc1-c1cc(Cl)cc(Cl)c1`, the max response was 1.2%. Turning to `Cc1cccc([C@H]2[C@@H]3C=CC[C@@H](C)[C@@H]3C(=O)N2Cc2ccccc2)c1`, the max response was -6.21%. `CC(C)(C)[C@H]1C=C(C(=O)NCc2ccccc2)O[C@@H](OCc2ccc(CO)cc2)C1`: the max response was -1.33%. As to `O=C(CN1CCC(O)(c2cccc(C(F)(F)F)c2)CC1)NCCc1ccccc1`, the max response was -0.807%. For the compound `O=c1c2ccccc2ncn1CCCCOc1ccccc1F`, the max response was 1.24%.

`O=C(Nc1ccc(C2CC2(Cl)Cl)cc1)c1cccc([N+](=O)[O-])c1` (stereo not given): the max response is 40.2% (active). Regarding `CCN(Cc1ccncc1)C(=O)CCc1ccccc1`, the max response is -2.09%. In the case of `COc1cccc(CN(C)CC2CCCN(CCc3ccc(Cl)cc3)C2)c1OC` (stereo not given), the max response was -1.16%. The value for `O=C(COC(=O)/C=C/c1ccc(S(=O)(=O)N2CCCCCC2)cc1)NCc1ccccc1Cl` was 0.471%; that for `Cc1ccc(NC(=O)CCC(=O)N/N=C/c2ccco2)c(C)c1` was -1.51%.

Take `CN(C)S(=O)(=O)N1CCC(Oc2cccc(C(=O)NCCCC3CCCC3)c2)CC1`: the max response was 52.4% (active). For the compound `Cc1cc(C)cc(NC(=O)CSc2ccccc2)c1`, the max response was 18.6% (active).

On to `CCC(=O)Nc1cccc(C2=NOC3(C2)C[C@@H](C(N)=O)N(C(=O)c2cc([N+](=O)[O-])cc([N+](=O)[O-])c2C)C3)c1` (stereo not given in full), for which the max response was 3.34%.

For the compound `O=c1c2c(nc3nc[nH]n13)CCC2`, the max response was -2.72%.

With `Cc1cc(C2=NNC(=Nc3ccc(S(=O)(=O)N4CCOCC4)cc3)SC2)c(C)n1CC1CCCO1` (stereo not given), the max response was 19.4%. For `CCCNC(=O)CSc1nc(Cc2ccccc2)nc2ccccc12`, the max response is -5%. Consider `CNC(=O)COC(=O)c1cc(-c2ccc(OC)cc2)nc2ccccc12`, for which the max response was 10.9%.

On to `C#CCOc1ccccc1/C=C1/C(=O)ON=C1C`, for which the max response was 7.98%. For `CCc1nnc(NC(=O)CCCSc2nc3ccccc3[nH]2)s1`, the max response is -1.42%.

For `Cc1ccc(N(C(=O)CNC(=O)c2ccco2)C(C(=O)NC2CCCC2)c2ccncc2)cc1` (stereo not given), the max response was -1.23%.

For `Cn1c(S(=O)(=O)O)nc2ccccc21`, the max response was -1.42%. Take `O=C1c2ccccc2S(=O)(=O)N1Cc1c(F)cccc1Cl`: the max response is -0.645%. For `CN1C(=O)c2cccc3c(N)ccc(c23)C1=O`, the max response is -4.64%. As for `COCCNC(=S)N(CCc1c(C)[nH]c2ccc(C)cc12)Cc1cccnc1`, the max response is -0.385%.

`Cc1nc([N+](=O)[O-])cn1CC(=O)Nc1ccc(Cl)cc1`: the max response was -1.69%. On to `O=C(Nc1ccc2nc3n(c(=O)c2c1)CCCCC3)c1ccccc1Cl`, for which the max response was 23% (active). With `Cc1c(C(=O)NCC2CCCO2)sc2nc(-c3ccccc3)cn12` (stereo not given), the max response was 78.5% (active). The value for `O=S(=O)(c1cccc2nonc12)N1CCN(c2cccc(Cl)c2)CC1` was 0.53%; that for `Cc1cc(NC(=O)Nc2ccccc2)n(-c2ccccc2)n1` was 18.1% (active). Consider `Cc1cccc(-n2c(C)cc(/C=N/NC(N)=S)c2C)c1`, for which the max response was 9.86%.

Consider `COc1cccc(NC(=O)CSc2nnc(Cc3ccc(OC)c(OC)c3)o2)c1`, for which the max response was -3.54%. As for `COc1cc2c(cc1OC)C(c1ccccc1Br)NC(=O)C2` (stereo not given), the max response is 2.36%. Turning to `COC(=O)c1cccc(NS(C)(=O)=O)c1`, the max response is -1.63%.

Regarding `CCCCN(CCCC)CC(O)Cn1c2ccccc2c(=O)c2ccccc21` (stereo not given), the max response was 1.42%. In the case of `Cc1ccccc1-n1nc(C)c2cc(C(=O)NC3CC3)sc21`, the max response was 13.7%. Take `Cc1cc(C)cc(NS(=O)(=O)c2ccc(F)cc2)c1`: the max response is -2.02%. The value for `COc1ccc(-c2[nH]ncc2CN(C)Cc2cc(C)[nH]n2)c(F)c1` was 7.91%. Regarding `O=C(c1cccs1)N1CCN(C(=O)N2CCOCC2)CC1`, the max response was -2.36%.

The values are drawn from PubChem BioAssay AID2314 (National Center for Advancing Translational Sciences (NCATS), 2010).
